Reference: PubChem BioAssay (Tox21)
Inconclusive results are not listed. A call without a number means that no potency is given here. Active and inactive are the calls of the source. The call rests on the fitted dose curve; in most records, active means well fitted cell-killing curve with a large enough effect in the repeat runs; inconclusive means weak or mixed curves, or effect the other way; inactive means no such curve, though single readings can be large or run the other way.

Test: qHTS assay to identify small molecule agonists of the vitamin D receptor (VDR) signaling pathway - cell viability counter screen (AID 743224)
Conditions: VDR-bla HEK293T viability, CellTiter-Glo luminescence, 16 h; series mostly up to 62.6 µM
Outline: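 VDR-bla cell line, quantitative HTS format; 16 h compound incubation (37C, 5% CO2); ATP-based CellTiter-Glo luminescence measured in the reporter assay wells.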
Further: nearly all actives have a fitted effect of over 50% in size.
Potency means the concentration at half of the fitted maximal effect.

| SMILES | Potency |
| --- | --- |
| O=C(OC(=O)c1ccccc1)c1ccccc1 | inactive |
| O=c1c(O)c(-c2ccc(O)cc2)oc2cc(O)cc(O)c12 | inactive |
| CS(=O)(=O)c1ccc(-c2cn3ccccc3n2)cc1 | 29.8 µM (active) |
| CCCCCCCC/C=C\CCCCCCCCCCCC(=O)O | inactive |
| CCCCC(CC)CN (stereo not drawn) | inactive |
| C[C@@H](O[C@H]1OCCN(Cc2n[nH]c(=O)[nH]2)[C@H]1c1ccc(F)cc1)c1cc(C(F)(F)F)cc(C(F)(F)F)c1 | 23.7 µM (active) |
| c1ccc2c(c1)CCc1ccccc1N2 | inactive |
| CC(C)c1nc(CN(C)C(=O)N[C@H](C(=O)N[C@@H](Cc2ccccc2)C[C@H](O)[C@H](Cc2ccccc2)NC(=O)OCc2cncs2)C(C)C)cs1 | inactive |
| C(=C\c1ccccc1)/c1ccccc1 | inactive |
| C=C/C(C)=C/C/C=C(\C)CCC=C(C)C | inactive |
| Cc1ccc(Cl)c(Nc2ccccc2C(=O)O)c1Cl | inactive |
| CC(C)Nc1cccnc1N1CCN(C(=O)c2cc3cc(NS(C)(=O)=O)ccc3[nH]2)CC1 | inactive |
| O=C(O)c1cccc(-c2noc(-c3ccccc3F)n2)c1 | inactive |
| CCOC(=O)c1ccc(O)c(O)c1 | inactive |
| CC1=C(Br)C(=O)C(Br)=C/C1=C(/c1ccccc1S(=O)(=O)O)c1cc(Br)c(O)c(Br)c1C | inactive |
| CC(C)=CCC/C(C)=C/CC/C(C)=C/CCC(=O)OC/C=C(\C)CCC=C(C)C | inactive |
| Cc1cc(C)cc(N)c1 | inactive |
| C[C@@H]1CC(=O)NN=C1c1ccc(NN=C(C#N)C#N)cc1 | inactive |

| SMILES | Potency |
| --- | --- |
| Cc1ccc2c(Br)cc(Br)c(O)c2n1 | inactive |
| CC(C)=CCC/C(C)=C/CC/C(C)=C/C(=O)OCC(=O)[C@@]1(O)CC[C@H]2[C@@H]3CCC4=CC(=O)C=C[C@]4(C)[C@H]3[C@@H](O)C[C@@]21C | 26.6 µM (active) |
| C[C@@H](CN(C)C)CN1c2ccccc2Sc2ccccc21 | inactive |
| CC(CCC(=O)O)C(=O)O (stereo not drawn) | inactive |
| CC/C=C1/OC(=O)c2ccccc21 | inactive |
| CCC(C)COC(C)=O (stereo not drawn) | inactive |
| CCOC(=O)c1ccc(C#Cc2ccc3c(c2)C(C)(C)CCS3)nc1 | inactive |
| CC[N+](CC)(CCNC(=O)C(=O)NCC[N+](CC)(CC)Cc1ccccc1Cl)Cc1ccccc1Cl | inactive |
| CCC1CO1 (stereo not drawn) | inactive |
| C=CC(=O)[O-].C=CC(=O)[O-].[Zn+2] | inactive |
| CCCCCCC(C)(C)C(=O)O | inactive |
| C=C(C)C(=O)OCCCCCCCCCCCCC | inactive |
| Cc1cccc(O)c1N | inactive |
| CCCCCC#CC(=O)OC | inactive |
| CNC(=O)c1cnn(-c2nc(N)c3ncn([C@@H]4O[C@H](CO)[C@@H](O)[C@H]4O)c3n2)c1 | inactive |
| CCCCOc1ccc(OCCCN2CCOCC2)cc1 | inactive |
| C1COC1 | inactive |
| CC(=O)NC1(c2cccc(F)c2)CCN(CC[C@@]2(c3ccc(Cl)c(Cl)c3)CN(c3ccccc3)C(=O)CO2)CC1 | 39 µM (active) |

Test: qHTS assay to identify small molecule antagonists of the vitamin D receptor (VDR) signaling pathway - cell viability counter screen (AID 743225)
Conditions: VDR-bla HEK293T viability, CellTiter-Glo luminescence, 16 h; series mostly up to 61 µM
Outline: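 Viability counter screen run in the same wells as the beta-lactamase reporter assay: HEK 293T VDR-UAS-bla cells, 16 h compound exposure at 37C with 3 nM (final) 1-alpha,25-dihydroxyvitamin D3. CellTiter-Glo luminescence, 30 min, room temperature.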

| SMILES | Potency |
| --- | --- |
| O=C(OC(=O)c1ccccc1)c1ccccc1 | inactive |
| O=c1c(O)c(-c2ccc(O)cc2)oc2cc(O)cc(O)c12 | inactive |
| CCCCCCCC/C=C\CCCCCCCCCCCC(=O)O | inactive |
| c1ccc2c(c1)CCc1ccccc1N2 | inactive |
| C(=C\c1ccccc1)/c1ccccc1 | inactive |
| C=C/C(C)=C/C/C=C(\C)CCC=C(C)C | inactive |
| Cc1ccc(Cl)c(Nc2ccccc2C(=O)O)c1Cl | inactive |
| CC(C)Nc1cccnc1N1CCN(C(=O)c2cc3cc(NS(C)(=O)=O)ccc3[nH]2)CC1 | inactive |
| CCOC(=O)c1ccc(O)c(O)c1 | inactive |
| CC(C)=CCC/C(C)=C/CC/C(C)=C/CCC(=O)OC/C=C(\C)CCC=C(C)C | inactive |
| Cc1cc(C)cc(N)c1 | inactive |
| C[C@@H]1CC(=O)NN=C1c1ccc(NN=C(C#N)C#N)cc1 | inactive |
| C=Cc1ccc(S(=O)(=O)O)cc1 | inactive |
| C[C@@H](CN(C)C)CN1c2ccccc2Sc2ccccc21 | inactive |
| CC(CCC(=O)O)C(=O)O (stereo not drawn) | inactive |
| CC/C=C1/OC(=O)c2ccccc21 | inactive |

| SMILES | Potency |
| --- | --- |
| CCC(C)COC(C)=O (stereo not drawn) | inactive |
| CCOC(=O)c1ccc(C#Cc2ccc3c(c2)C(C)(C)CCS3)nc1 | inactive |
| CC1(CN2CCC(n3c(=O)[nH]c4ccccc43)CC2)OCc2ccccc2-n2cccc21 (stereo not drawn) | inactive |
| CC[N+](CC)(CCNC(=O)C(=O)NCC[N+](CC)(CC)Cc1ccccc1Cl)Cc1ccccc1Cl | inactive |
| O=C1NC(=O)c2cc([N+](=O)[O-])ccc21 | inactive |
| CCC1CO1 (stereo not drawn) | inactive |
| C=CC(=O)[O-].C=CC(=O)[O-].[Zn+2] | inactive |
| CCCCCCC(C)(C)C(=O)O | inactive |
| C=C(C)C(=O)OCCCCCCCCCCCCC | inactive |
| Cc1cccc(O)c1N | inactive |
| CCCCCC#CC(=O)OC | inactive |
| CC[C@]1(O)C[C@H]2CN(CCc3c([nH]c4ccccc34)[C@@](C(=O)OC)(c3cc4c(cc3OC)N(C=O)[C@H]3[C@@](O)(C(=O)OC)[C@H](OC(C)=O)[C@]5(CC)C=CCN6CC[C@]43[C@@H]65)C2)C1 | inactive |
| CNC(=O)c1cnn(-c2nc(N)c3ncn([C@@H]4O[C@H](CO)[C@@H](O)[C@H]4O)c3n2)c1 | inactive |
| CCCCOc1ccc(OCCCN2CCOCC2)cc1 | inactive |
| C1COC1 | inactive |
| CC(=O)NC1(c2cccc(F)c2)CCN(CC[C@@]2(c3ccc(Cl)c(Cl)c3)CN(c3ccccc3)C(=O)CO2)CC1 | 43.8 µM (active) |
